Consider 13 molecules from PubChem BioAssay (EPA / NIEHS).

The structures appear in SMILES notation. Results filed as inconclusive are left out. Activity calls are given as the source filed them. How the source made its calls: active means hit-call score of the fitted dose curve at least 0.9, where 1 is the maximum; inconclusive means response in the unintended direction; inactive means score below 0.9.

Sequence of sheep Cyclooxygenase-1 (Cox1), PTGS1 (gene 443551) (P05979 whole entry, looked up): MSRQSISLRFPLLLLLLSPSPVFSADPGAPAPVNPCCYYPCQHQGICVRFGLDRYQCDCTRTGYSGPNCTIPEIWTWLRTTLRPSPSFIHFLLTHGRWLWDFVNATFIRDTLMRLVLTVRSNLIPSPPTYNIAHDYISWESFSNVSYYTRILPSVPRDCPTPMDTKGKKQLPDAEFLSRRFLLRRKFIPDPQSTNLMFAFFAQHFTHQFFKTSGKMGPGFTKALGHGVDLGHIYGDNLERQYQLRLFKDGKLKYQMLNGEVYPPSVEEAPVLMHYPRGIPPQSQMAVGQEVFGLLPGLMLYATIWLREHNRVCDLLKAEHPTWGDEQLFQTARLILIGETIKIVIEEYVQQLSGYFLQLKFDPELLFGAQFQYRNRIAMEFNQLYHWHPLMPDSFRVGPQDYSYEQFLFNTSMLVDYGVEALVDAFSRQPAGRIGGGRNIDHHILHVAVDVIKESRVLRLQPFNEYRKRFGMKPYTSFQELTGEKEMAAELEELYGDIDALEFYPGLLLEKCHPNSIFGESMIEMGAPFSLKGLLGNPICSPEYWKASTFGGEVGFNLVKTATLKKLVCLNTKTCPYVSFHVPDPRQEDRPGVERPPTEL

The assay addresses sheep Cyclooxygenase-1 (Cox1), PTGS1 (gene 443551) (UniProt P05979). The experiment in a line: NVS_ENZ_oCOX1: NovaScreen (NVS) Enzymatic Assay for sheep Cyclooxygenase-1 (Cox1) (AID 2283239).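 Further: actives reduce cyclooxygenase activity so potencies are for inhibitors.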 The method, then: NVS_ENZ_oCOX1 is a biochemical, single-readout assay that uses extracted gene-proteins from Ovine seminal vesicles in a tissue-based cell-free assay. Measurements were taken 0.66 hour after chemical dosing in a 96-well plate.NVS_ENZ_oCOX1 is one of one assay component(s) measured or calculated from the NVS_ENZ_oCOX1 assay. It is designed to make measurements of enzyme activity, a form of enzyme reporter, as detected with absorbance signals by Colorimetric technology.Data from the assay component NVS_ENZ_oCOX1 was analyzed into 1 assay endpoint. This assay endpoint, NVS_ENZ_oCOX1, was analyzed in the positive analysis fitting direction relative to DMSO as the negative control and baseline of activity. Using a type of enzyme reporter, loss-of-signal activity can be used to understand changes in the enzymatic activity as they relate to the gene PTGS1. Furthermore, this assay endpoint can be referred to as a primary readout, because this assay has produced multiple assay endpoints where this one serves a enzymatic activity function. To generalize the intended target to other relatable targets, this assay endpoint is annotated to the oxidoreductase intended target family, where the subfamily is cyclooxygenase.
Binding assays used specific radioligands (tritiated, iodinated) with non-radioactive competitive displacement ligands in agonist or antagonist protocols (as indicated) and various reference compounds and inhibitors to titrate specific binding to receptors and transporters. Most enzyme assays (CYPs, kinases, phosphatases, proteases, HDACs) used recombinant protein and specific substrates (fluorescence mostly, some colorimetric and radioactive) and inhibitors, followed by a biochemical separation of substrate and product. All assays for the biochemical HTS were initially run in duplicate at a single concentration (10 uM for CYP450 assays and 25 uM for all others). […] Each assay was run with positive and negative controls, and concurrent controls on every plate. The follow-up (secondary) screen tested active chemical-pairs in concentration series, as well as a few additional assays not tested in the primary screen, some selected negative inactives, and several cases re-run in the concentration series for confirmatory purposes.
In the case of `C1=Cc2cccc3cccc1c23`, the concentration at half-maximal activity (AC50) (in general, the midpoint of the concentration-response curve, whichever way the signal moves) is 15.7 µM (active).
On to `Cc1cc(N=Nc2ccccc2C)ccc1N`, for which the AC50 was 11.8 µM (active).
As for `Cc1cccc(N)c1N`, the molecule was called inactive.
With `Cc1ccc(N)c(N)c1`, the AC50 was 42 µM (active).
`ClCCOCCCl`: the molecule was classed as inactive.
Regarding `Clc1ccccc1Cl`, the molecule was called inactive.
`c1ccc2c(c1)-c1cccc3cccc-2c13`: the result was inactive.
Regarding `Nc1ccc(Cl)cc1N`, the AC50 is 4.69 µM (active).
Same read-out and setting: as for `Nc1ccc(N=Nc2ccccc2)cc1`, the figure is 4.49 µM (active); as for `[Cl-].[Cl-].[Hg+2]`, 2.97 µM (active).
As to `CN(C)[C@@H]1C(=O)C(C(N)=O)=C(O)[C@@]2(O)C(=O)C3=C(O)c4c(O)cccc4[C@@](C)(O)[C@H]3C[C@@H]12`, the molecule was called inactive.
Consider `CN(C)c1ccc(C(=O)c2ccc(N(C)C)cc2)cc1`, for which the AC50 was 25.2 µM (active).
The same measure, in the same setting: as for `c1ccc(NNc2ccccc2)cc1`, the figure is 2.46 µM (active).
